# The panel holds about 83,000 compounds, 20% with a hit somewhere; the sample as a whole holds those more often.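 Step 1: grow cells in 96-well plates. Step 2: add test compound at a single concentration. Step 3: incubate 48 h. Step 4: record percent growth.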 Values without a mark were called inactive. Calls of active or inactive are those of the source. How the source made its calls: active means growth percent below 10; inactive means the rest.
# How the values were obtained:
# Assay in all cases: NCI-60 one-dose screen, 48 h (100 = growth as untreated, 0 = no growth, -100 = all killed)
# Details in all cases: 10 µM
# DU-145 prostate = tested on: DU-145 prostate
# K-562 leukemia = tested on: K-562 leukemia
# MALME-3M melanoma = tested on: MALME-3M melanoma
# MDA-MB-231 breast = tested on: MDA-MB-231 breast
# RXF 393 renal = tested on: RXF 393 renal
# SF-268 CNS = tested on: SF-268 CNS
# SF-539 CNS = tested on: SF-539 CNS
# UACC-257 melanoma = tested on: UACC-257 melanoma
# M14 melanoma = tested on: M14 melanoma
# HT29 colon = tested on: HT29 colon
# SNB-75 CNS = tested on: SNB-75 CNS
# SNB-19 CNS = tested on: SNB-19 CNS
# PC-3 prostate = tested on: PC-3 prostate
# SK-MEL-5 melanoma = tested on: SK-MEL-5 melanoma
# UACC-62 melanoma = tested on: UACC-62 melanoma
# LOX IMVI melanoma = tested on: LOX IMVI melanoma
# SK-MEL-28 melanoma = tested on: SK-MEL-28 melanoma
# SF-295 CNS = tested on: SF-295 CNS
# HCT-15 colon = tested on: HCT-15 colon
# U251 CNS = tested on: U251 CNS
Compound,growth (DU-145 prostate),growth (K-562 leukemia),growth (MALME-3M melanoma) [%],growth (MDA-MB-231 breast),growth (RXF 393 renal),growth (SF-268 CNS),growth (SF-539 CNS),growth (UACC-257 melanoma),growth (M14 melanoma),growth (HT29 colon),growth (SNB-75 CNS),growth (SNB-19 CNS),growth (PC-3 prostate),growth (SK-MEL-5 melanoma),growth (UACC-62 melanoma),growth (LOX IMVI melanoma),growth (SK-MEL-28 melanoma),growth (SF-295 CNS),growth (HCT-15 colon) [%],growth (U251 CNS)
COc1ccccc1-n1c(-c2csc(NC(C)=O)n2)n[nH]c1=S,119%,87.5%,109,121%,102%,111%,112%,98.1%,98%,95.1%,86.5%,114%,95.4%,99.6%,110%,93.1%,109%,–,–,–
CN(C)c1nc(N)c2nccnc2n1,108%,128%,–,108%,115%,101%,105%,111%,117%,110%,84.8%,104%,–,107%,98%,95.1%,–,84.4%,120,112%
Nc1nc(Cn2c(-c3nonc3N)nc3ccccc32)nc(N2CCCCC2)n1,99%,49.3%,–,84.8%,87.7%,95.6%,101%,93.1%,98.4%,105%,76.4%,87%,78%,83.2%,84.3%,90%,95%,96.7%,84.8,96.9%
CCn1c(CSc2nc3ccccc3c(=O)n2CCc2ccccc2)n[nH]c1=S,113%,71.6%,97.2,82.8%,85.2%,98.4%,99.8%,88.5%,88.8%,88.2%,107%,106%,83.9%,82.4%,85.2%,74.2%,106%,–,–,–
COc1ccc2nc3cc(Cl)ccc3c(NCCCNCCO)c2c1,5.64% (active),-4.13% (active),17.8,-53.8% (active),–,-13.2% (active),-10.2% (active),-75.4% (active),-62.8% (active),-66.3% (active),-36.4% (active),4.9% (active),-30.6% (active),14.3%,-64.2% (active),-59.7% (active),-49% (active),3.49% (active),13.6,-45.2% (active)
Nc1ncc(-c2cnn(C3CCNCC3)c2)cc1-c1nc2ccccc2o1,15.2%,-60% (active),–,27.1%,-29.5% (active),-0.542% (active),-33.8% (active),-82% (active),-88.7% (active),-4.71% (active),13.2%,35.8%,–,26.9%,-67.1% (active),-80.6% (active),-86.8% (active),94.5%,12.4,13.1%
COc1ccc(-c2nn(-c3cccc(Cl)c3)cc2/C=C2\NC(=S)N(c3ccc(Cl)cc3)C2=O)cc1,21.4%,-12.2% (active),19.1,11.8%,-7.45% (active),38%,75.3%,1.55% (active),4.39% (active),9.73% (active),0.109% (active),63.2%,42.5%,24.2%,3.65% (active),1.65% (active),-33.5% (active),–,–,–
O=C1OC(C(Cl)(Cl)Cl)OC1C(Cl)(Cl)Cl (stereo not given),101%,91.3%,–,103%,116%,103%,115%,92.5%,99%,105%,104%,102%,86.8%,107%,95.3%,97%,107%,98%,109,104%
Cc1cn(-c2cccc(NC(=O)c3ccc(C)c(Nc4nccc(-c5cccnc5)n4)c3)c2)cn1,13.3%,-22.5% (active),42,-48.5% (active),-49.5% (active),15.8%,-33.3% (active),29.1%,22.6%,-43.4% (active),-45% (active),51.2%,34.4%,40.2%,3.99% (active),-65.5% (active),-37.6% (active),–,–,–
CC(C1=C(CN(C(=O)Cc2cn(-c3ccccc3)nc2-c2ccc(Cl)cc2)C(C)C)Cc2ccccc21)c1ccccn1 (stereo not given),81%,43.4%,–,60.2%,86.7%,74.5%,87.2%,67.3%,64.7%,32.9%,80.7%,76.9%,41.7%,46.1%,63.6%,69.2%,91.9%,75.2%,54.2,67.6%
CCCCCCCCCCCC[n+]1c(C)cc(N)c2ccccc21,24.2%,-39.5% (active),–,-3.36% (active),-27.7% (active),19.6%,16.5%,-17.8% (active),-33.5% (active),-8.54% (active),3.98% (active),9.29% (active),-6.19% (active),-96.7% (active),-27.8% (active),-74.4% (active),29.5%,-1.01% (active),34.7,8.56% (active)
Cc1c2c(nn1C(=O)c1nn(-c3ccc(Cl)cc3)cc1O)-c1ccccc1CC2,24.1%,-11.5% (active),–,38.1%,31.8%,33.9%,9.85% (active),-1.88% (active),27.2%,30%,46.7%,34.3%,–,24.3%,-6.22% (active),17.5%,54.7%,-15.1% (active),25.1,22.3%
C[n+]1c2ccccc2nc2ccccc21,-59.4% (active),25.5%,–,-2.35% (active),24.3%,20.7%,29.1%,–,-55.7% (active),21.2%,22.8%,–,7.71% (active),3.8% (active),-34.3% (active),-36.5% (active),-2.36% (active),23.4%,21.3,4.11% (active)
IC(I)I,107%,120%,–,88.6%,125%,96.4%,118%,109%,99%,115%,90.8%,106%,–,104%,88.9%,–,109%,114%,101,102%
O[C@@H]1CO[C@H]2[C@@H]1OC[C@@H]2O,108%,124%,–,92.5%,125%,108%,106%,103%,103%,103%,91.1%,99.5%,90%,116%,103%,97%,113%,–,102,108%
CC(=O)Nc1ccc(S(=O)(=O)N/N=C(\C)c2ccc(C)cc2C)cc1,112%,94.9%,–,113%,129%,104%,98.3%,95.1%,106%,105%,77.4%,101%,99.9%,113%,107%,106%,108%,–,–,104%
O=C1CC(=O)N(C(=O)c2nn(-c3ccc(Cl)cc3)cc2O)N1,46.9%,5.55% (active),–,62.3%,53.3%,43.3%,39.7%,66.1%,47.5%,27.9%,40.9%,48%,–,47%,36.1%,36.8%,136%,-7.1% (active),36.9,39.5%
COc1cc(C2CC(c3ccc4c(c3)OCO4)=NN2c2ccccc2)cc(OC)c1OC (stereo not given),107%,48.8%,–,82.2%,106%,83.6%,–,90.3%,91.6%,–,58.8%,84.8%,92.6%,86%,76.7%,89.4%,99.7%,91.2%,81,38.9%

# From PubChem BioAssay (NCI)
